Data reported in paper PMC5515408, “Sequence-specific DNA binding by MYC/MAX to low-affinity non-E-box motifs”.
In all, about 4,500 sequences were measured (“log2 normalized fluorescence”: median about -0.34, highest 2% from about 3.3 on). The sample as a whole holds a higher share of the highest values than the screen did.

The sequences below were run against MAX:MAX (p21) (human, UniProt P61244-2 1-151) (assay: protein-binding microarray (anti-MAX antibody); PBM: 15 mM Tris-HCl pH 7.5, 100 mM KCl, 0.075% NP40, 7.5 mM beta-mercaptoethanol, 375 ng/ul BSA, 8 ng/ul poly(dA-dT):(dA-dT), 550 ng complex, 60 min, room tempe; high values mean tight binding). Details: protein: recombinant; tags: 6xHis; chain copies: 2; label: 3' end of printed strand (linker) attached to glass slide; dsDNA, one strand shown.
MAX:MAX (p21), sequence (P61244 other isoform, or with tags, fused parts or gaps): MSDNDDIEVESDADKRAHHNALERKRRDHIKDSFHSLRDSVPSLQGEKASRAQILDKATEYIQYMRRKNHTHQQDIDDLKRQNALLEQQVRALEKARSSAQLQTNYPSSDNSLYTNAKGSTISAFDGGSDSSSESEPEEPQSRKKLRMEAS
Method in brief: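 For each of ~5000 unique double-stranded 12-nt sequences, spotted in triplicate on a custom Agilent glass array, binding of His-tagged human MYC:MAX or MAX:MAX dimers is reported as log2 normalized fluorescence. The dimers (550 ng, E. coli-expressed) were incubated for 60 min at room temperature in Tris-KCl buffer, pH 7.5, with NP40, BSA and poly(dA-dT) competitor. Detection used anti-MAX and secondary antibodies with a 543 nm scan.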

Q: With “CCGGCTGATTCACGGTATTAATAGCTAAGATTACTATATCGACG” as the sequence, how does the binding signal read?
A: 0.000807 log2 normalized fluorescence

Q: How did the binding signal turn out when “CCGGCTGCCGCGTGGTATTAATAGCTAAGATTACTATATCGACG” was run?
A: 3.21 log2 normalized fluorescence

Q: Which binding signal does the source give for “CCGGCTGAGCAGGAGTATTAATAGCTAAGATTACTATATCGACG” here?
A: -0.201 log2 normalized fluorescence

Q: With “CCGGCTGACCACAAGTATTAATAGCTAAGATTACTATATCGACG” as the sequence, how does the binding signal read?
A: 1.12 log2 normalized fluorescence

Q: “CCGGCTGACTAATGGTATTAATAGCTAAGATTACTATATCGACG” was tested. Which binding signal did it give?
A: -0.355 log2 normalized fluorescence

Q: With “CCGGCCGACACGTGCTTTTAATAGCTAAGATTACTATATCGACG” as the sequence, how does the binding signal read?
A: 3.21 log2 normalized fluorescence

Q: “CCGGCTGACGGCCCGTATTAATAGCTAAGATTACTATATCGACG” was tested. Which binding signal did it give?
A: -0.704 log2 normalized fluorescence

Q: How did the binding signal turn out when “CCGGCTGATACCTGGTGTTAATAGCTAAGATTACTATATCGACG” was run?
A: -0.298 log2 normalized fluorescence

Q: For “CCGGCTGAGACTCCGTATTAATAGCTAAGATTACTATATCGACG”, which binding signal is on record?
A: -0.692 log2 normalized fluorescence

Q: “CCGGCTCGGACGTGGTATTAATAGCTAAGATTACTATATCGACG” was tested. Which binding signal did it give?
A: 1.17 log2 normalized fluorescence

Q: With “CCGGCAGCCACGTGGTATTAATAGCTAAGATTACTATATCGACG” as the sequence, how does the binding signal read?
A: 3.13 log2 normalized fluorescence

Q: How did the binding signal turn out when “CCGGCTGAGTCACTGTATTAATAGCTAAGATTACTATATCGACG” was run?
A: -0.498 log2 normalized fluorescence

Q: “CCGGCTAACACGTGATATTAATAGCTAAGATTACTATATCGACG” was tested. Which binding signal did it give?
A: 3.18 log2 normalized fluorescence

Q: How did the binding signal turn out when “CCGGCTGACGGACGGTATTAATAGCTAAGATTACTATATCGACG” was run?
A: -0.374 log2 normalized fluorescence

Q: How did the binding signal turn out when “CCGGCTTACACGTGATATTAATAGCTAAGATTACTATATCGACG” was run?
A: 3.31 log2 normalized fluorescence

Q: Which binding signal does the source give for “CCGGCTGATCGTGTGTATTAATAGCTAAGATTACTATATCGACG” here?
A: 1.12 log2 normalized fluorescence

Q: With “CCGGCTGAGCATTTGTATTAATAGCTAAGATTACTATATCGACG” as the sequence, how does the binding signal read?
A: -0.22 log2 normalized fluorescence

Q: For “CCGGCTGACACCGTGTATTAATAGCTAAGATTACTATATCGACG”, which binding signal is on record?
A: 1.72 log2 normalized fluorescence

Q: Which binding signal does the source give for “CCGGCTGACGGTTCGTATTAATAGCTAAGATTACTATATCGACG” here?
A: -0.498 log2 normalized fluorescence

Q: “CCGGCTGATTCAAGGTATTAATAGCTAAGATTACTATATCGACG” was tested. Which binding signal did it give?
A: -0.736 log2 normalized fluorescence

Q: How did the binding signal turn out when “CCGGCTGACACGTGACCTTAATAGCTAAGATTACTATATCGACG” was run?
A: 3.18 log2 normalized fluorescence

Q: With “CCGGCTGACCCGTGGTATTAATAGCTAAGATTACTATATCGACG” as the sequence, how does the binding signal read?
A: 2.38 log2 normalized fluorescence

Q: With “CCGGCTGAACGTTGGTATTAATAGCTAAGATTACTATATCGACG” as the sequence, how does the binding signal read?
A: 0.152 log2 normalized fluorescence

Q: Which binding signal does the source give for “CCGGCTGACACGCGGTATTAATAGCTAAGATTACTATATCGACG” here?
A: 3.1 log2 normalized fluorescence

Q: How did the binding signal turn out when “CCGGCTTACACATGCTATTAATAGCTAAGATTACTATATCGACG” was run?
A: 3.23 log2 normalized fluorescence

Q: With “CCGGCTGAATGTGGGTATTAATAGCTAAGATTACTATATCGACG” as the sequence, how does the binding signal read?
A: 0.753 log2 normalized fluorescence

Q: How did the binding signal turn out when “CCGGCTCACACGTGTTATTAATAGCTAAGATTACTATATCGACG” was run?
A: 3.29 log2 normalized fluorescence

Q: Which binding signal does the source give for “CCGGCTGACACGTGGTATTAATAGCTAAGATTACTATATCGACG” here?
A: 3.19 log2 normalized fluorescence

Q: With “CCGGCCACCACGTGGTATTAATAGCTAAGATTACTATATCGACG” as the sequence, how does the binding signal read?
A: 3.24 log2 normalized fluorescence

Q: For “CCGGCAGACACGTGGTCTTAATAGCTAAGATTACTATATCGACG”, which binding signal is on record?
A: 3.43 log2 normalized fluorescence

Q: Which binding signal does the source give for “CCGGCTGACCCGTCGTATTAATAGCTAAGATTACTATATCGACG” here?
A: -0.382 log2 normalized fluorescence

Q: Which binding signal does the source give for “CCGGCTGGCACCTGGTTTTAATAGCTAAGATTACTATATCGACG” here?
A: 1.82 log2 normalized fluorescence

Q: Which binding signal does the source give for “CCGGCTGAGGACATGTATTAATAGCTAAGATTACTATATCGACG” here?
A: 0.549 log2 normalized fluorescence

Q: With “CCGGCTGACTCCGCGTATTAATAGCTAAGATTACTATATCGACG” as the sequence, how does the binding signal read?
A: -0.516 log2 normalized fluorescence

Q: For “CCGGCTGAGGACTTGTATTAATAGCTAAGATTACTATATCGACG”, which binding signal is on record?
A: -0.44 log2 normalized fluorescence

Q: For “CCGGCTGATAAGTGGTATTAATAGCTAAGATTACTATATCGACG”, which binding signal is on record?
A: -0.651 log2 normalized fluorescence

Q: How did the binding signal turn out when “CCGGCTGAATGACCGTATTAATAGCTAAGATTACTATATCGACG” was run?
A: 0.107 log2 normalized fluorescence

Q: “CCGGCTATCACGTGGGATTAATAGCTAAGATTACTATATCGACG” was tested. Which binding signal did it give?
A: 3.05 log2 normalized fluorescence

Q: Which binding signal does the source give for “CCGGCCGACACGTGTTATTAATAGCTAAGATTACTATATCGACG” here?
A: 3.4 log2 normalized fluorescence

Q: Which binding signal does the source give for “CCGGCTGCCACGTGGAATTAATAGCTAAGATTACTATATCGACG” here?
A: 3.31 log2 normalized fluorescence

Q: With “CCGGCTGCGACGTGGTATTAATAGCTAAGATTACTATATCGACG” as the sequence, how does the binding signal read?
A: 2.27 log2 normalized fluorescence

Q: How did the binding signal turn out when “CCGGCTGACACGAGGTATTAATAGCTAAGATTACTATATCGACG” was run?
A: 3.08 log2 normalized fluorescence

Q: How did the binding signal turn out when “CCGGCTGAACCCTCGTATTAATAGCTAAGATTACTATATCGACG” was run?
A: 0.0153 log2 normalized fluorescence

Q: How did the binding signal turn out when “CCGGCTGACACGTAGAGTTAATAGCTAAGATTACTATATCGACG” was run?
A: 0.996 log2 normalized fluorescence

Q: With “CCGGCTGGCGCATGGTATTAATAGCTAAGATTACTATATCGACG” as the sequence, how does the binding signal read?
A: 3.17 log2 normalized fluorescence

Q: How did the binding signal turn out when “CCGGCTGACACGTGTCGTTAATAGCTAAGATTACTATATCGACG” was run?
A: 3.18 log2 normalized fluorescence

Q: Which binding signal does the source give for “CCGGCTGACACGTGTAGTTAATAGCTAAGATTACTATATCGACG” here?
A: 3.17 log2 normalized fluorescence

Q: “CCGGCGGTCACGTGGTATTAATAGCTAAGATTACTATATCGACG” was tested. Which binding signal did it give?
A: 3.37 log2 normalized fluorescence

Q: Which binding signal does the source give for “CCGGCTGAAACGTGGAATTAATAGCTAAGATTACTATATCGACG” here?
A: 2.54 log2 normalized fluorescence

Q: Which binding signal does the source give for “CCGGCAGACACGCGATATTAATAGCTAAGATTACTATATCGACG” here?
A: 2.93 log2 normalized fluorescence

Q: “CCGGCTGACACGTGTTCTTAATAGCTAAGATTACTATATCGACG” was tested. Which binding signal did it give?
A: 3.35 log2 normalized fluorescence

Q: With “CCGGCTGAGGGGGAGTATTAATAGCTAAGATTACTATATCGACG” as the sequence, how does the binding signal read?
A: 1.48 log2 normalized fluorescence

Q: For “CCGGCTGATTCGATGTATTAATAGCTAAGATTACTATATCGACG”, which binding signal is on record?
A: -0.732 log2 normalized fluorescence

Q: For “CCGGCTGAGGCCATGTATTAATAGCTAAGATTACTATATCGACG”, which binding signal is on record?
A: 0.0723 log2 normalized fluorescence

Q: “CCGGCTGACAATGGGTATTAATAGCTAAGATTACTATATCGACG” was tested. Which binding signal did it give?
A: 0.0164 log2 normalized fluorescence

Q: With “CCGGCATACACGTGGTATTAATAGCTAAGATTACTATATCGACG” as the sequence, how does the binding signal read?
A: 3.25 log2 normalized fluorescence

Q: For “CCGGCTAACACGCGGTATTAATAGCTAAGATTACTATATCGACG”, which binding signal is on record?
A: 3.35 log2 normalized fluorescence

Q: “CCGGCTGAGGTCTTGTATTAATAGCTAAGATTACTATATCGACG” was tested. Which binding signal did it give?
A: -0.72 log2 normalized fluorescence

Q: “CCGGCTCACACGTGGTTTTAATAGCTAAGATTACTATATCGACG” was tested. Which binding signal did it give?
A: 3.32 log2 normalized fluorescence

Q: Which binding signal does the source give for “CCGGCCGCCACGTGGTATTAATAGCTAAGATTACTATATCGACG” here?
A: 3.32 log2 normalized fluorescence

Q: Which binding signal does the source give for “CCGGCTGTCACGTGATATTAATAGCTAAGATTACTATATCGACG” here?
A: 3.2 log2 normalized fluorescence

Q: For “CCGGCCTTCACGTGGTATTAATAGCTAAGATTACTATATCGACG”, which binding signal is on record?
A: 3.1 log2 normalized fluorescence

Q: For “CCGGCTTTCACATGGTATTAATAGCTAAGATTACTATATCGACG”, which binding signal is on record?
A: 3.34 log2 normalized fluorescence

Q: How did the binding signal turn out when “CCGGCTGAACAAAGGTATTAATAGCTAAGATTACTATATCGACG” was run?
A: -0.6 log2 normalized fluorescence

Q: “CCGGCTGAAGCCCGGTATTAATAGCTAAGATTACTATATCGACG” was tested. Which binding signal did it give?
A: -0.644 log2 normalized fluorescence

Q: How did the binding signal turn out when “CCGGCTGACACGTGTAATTAATAGCTAAGATTACTATATCGACG” was run?
A: 3.24 log2 normalized fluorescence

Q: For “CCGGCGAACACGTGGTATTAATAGCTAAGATTACTATATCGACG”, which binding signal is on record?
A: 3.34 log2 normalized fluorescence

Q: For “CCGGCTGAGACGTGGTCTTAATAGCTAAGATTACTATATCGACG”, which binding signal is on record?
A: 1.44 log2 normalized fluorescence
